Screens as filed in PubChem.
This is a sample that favours compounds with a hit; in the whole collection about 4.7% have one here.
HSF1 activator = HSF-1 activators, primary screen, NIH3T3-HGL cells, MG132 stress, luminescence, single point; NIH3T3-HGL HSF-1 luciferase reporter, 8 h; 100% = twice DMSO control signal; activation, % at 9 µM; 300,000 compounds, 1.7% hits;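 active means mean replicate activation of at least 50% with a set share of replicates each reaching 50%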;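 further: 0% = median of the neutral control wells and 100% = twice that signal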
HSP90 refold inh = HSP90 inhibitors, primary screen, cell lysate, luminescence; 290,000 compounds, 0.91% hits; AID 1789, 2009; Heat shock protein HSP 90 (rabbit reticulocyte lysate; luciferase refolding); Rabbit reticulocyte lysate, luciferase refolding luminescence, 3 h; inhibition, % at 5.6 µM;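 active means inhibition above the screen-wide mean plus 3 SD, computed separately per campaign, cut at about 16% in these data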;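 further: 0% = DMSO wells and 100% = 60 µM geldanamycin wells; inhibitors lower the luminescence because luciferase stays unfolded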
TROY signal inh = inhibitors of TROY-driven NF-kB signaling, primary screen, Q293 LMP1-TROYcd cells, NF-kB luciferase, uHTS | Q293 LMP1-TROYcd NF-kB luciferase reporter, 4 h | inhibition, % at 10 µM | 360,000 compounds, 0.98% hits;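 active means compounds whose plate-normalised and pattern-corrected inhibition of the luciferase reporter signal at the single screening dose is 50% or more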
HSF1 inhib = HSF1 inhibitors in luciferase reporter cells, primary screen, cell-based, NIH3T3, luminescence | activity change, negative = inhibition, % at 7.5 µM (by protocol) | NIH3T3-HGL HSE-luciferase, MG132-induced, luminescence 8 h; active compounds read low | 300,000 compounds, 0.77% hits | AID 2098, 2009;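 active means more than half of replicate wells show activity change below -50%, luminescence cut by over half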;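 further: luciferase reports HSF-1 transcriptional activity via heat shock element; 0% = median of DMSO wells and -100% = zero luminescence signal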
TWEAK Fn14 block = inhibitors of TWEAK-Fn14 signaling, primary screen, luciferase reporter cells, uHTS; TWEAK-stimulated Fn14 reporter cells, luciferase luminescence, 8 h; inhibition, % at 10 µM; 360,000 compounds, 2% hits; AID 1159606, 2016; in the data active means inhibition above about 50%
EBV LMP1 NFkB = EBV LMP1-driven NF-kappaB luciferase reporter inhibitors, primary screen, cell-based, luminescence, single point; LMP1-induced NF-kappaB luciferase reporter cells; inhibition, % at 12.5 µM; 350,000 compounds, 0.69% hits; in the data active means inhibition above about 41%;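 further: 0% = neutral control wells and 100% = reference inhibitor control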
* marks the source's active call; other numbers are inactive results; x = not tested or not shown.

SMILES | HSF1 activator | HSP90 refold inh | TROY signal inh | HSF1 inhib | TWEAK Fn14 block | EBV LMP1 NFkB
O=C1CC(c2ccc(O)c(O)c2)Oc2c1ccc(O)c2O (stereo not given) | x | x | -3 | x | 62* | 0
Cc1cc2cc3c(cc2nc1SCC(=O)N1CCCC1)OCCO3 | -2 | -2 | -11 | 4 | 10 | -12
O=C(Nc1nnc([C@@H]2C[C@H](O)[C@@H](CO)O2)s1)Nc1cccc(Cl)c1Cl | x | x | -51 | x | -15 | x
CCNC(=O)C1(C)CCN(C(=O)c2c(-c3ccccc3)noc2C)C1 (stereo not given) | x | x | -3 | x | -12 | x
Cc1ccc(/C=N/NC(=O)c2cc(-c3ccccc3)nc3ccccc23)o1 | 16 | 4 | -3 | 4 | 0 | 54*
Nc1c(-c2ccc3c(c2)OCCO3)oc2ccccc2c1=O | -11 | 6 | 33 | -17 | 55* | -29
C[C@@H]1CN([C@@H](C)CO)C(=O)CCCn2nncc2CO[C@@H]1CN(C)S(=O)(=O)c1ccc(C#N)cc1 | x | x | -7 | x | -11 | -2
CSc1nc(N)n2nccc2n1 | x | x | 22 | x | -2 | x
Cc1ccc2c(COC(=O)c3ccccc3Cl)cc(=O)oc2c1 | 101* | -4 | -90 | 55 | -37 | -58
CCC(c1nnnn1-c1ccc2c(c1)OCCO2)N1CCN(c2cc(C)ccc2C)CC1 (stereo not given) | x | x | 9 | x | 4 | x
COc1ccc(N(C)C(=O)c2cc3c(s2)-c2ccc(Cl)cc2S(=O)(=O)C3)c(OC)c1 | 9 | -6 | 31 | 1 | 71* | 11
CCOc1cc(OCC)cc(C(=O)Nc2cccnc2)c1 | 59* | 0 | -8 | 18 | 18 | -15
CCN1/C(=C/C=C/c2oc3ccc4ccccc4c3[n+]2CC)Oc2ccc3ccccc3c21 | 300* | 3 | x | 238 | x | x
CCc1cc2c(COC(=O)c3cc(S(=O)(=O)N4CCOCC4)ccc3F)cc(=O)oc2cc1O | x | x | 45 | x | 9 | 4
Cc1ccc(C(=O)Nc2cccc(NC(=O)c3cccs3)c2)c(C)c1 | 11 | 1 | 5 | -2 | -19 | -4
O=C(c1cccs1)N1C[C@@H](n2cc(C3CC3)nn2)[C@H](O)C[C@@H]1c1ccc(Cl)cc1 | x | x | -1 | x | -13 | 4
CCOC(=O)C1=C(C)NC(C)=C(C(=O)OCC)C1c1cn(-c2ccccc2)nc1-c1ccco1 | 32 | 0 | -33 | 10 | -29 | 76*
CN1C(C(=O)Nc2ccc(OC(F)(F)F)cc2)=CC(c2cccs2)=NS1(=O)=O | -80 | -3 | 38 | -74* | 10 | 1
O[C@H]1C[C@H](c2ccccc2)N(Cc2cccs2)C[C@@H]1n1cc(C2CC2)nn1 | x | x | -30 | x | -24 | -9
CN1C(=O)NC(c2ccccc2)C2=C1CN(c1ccc3ccccc3c1)C2=O (stereo not given) | 1 | 3 | 53* | 5 | 34 | -10
Cc1ccc(CONC(=O)c2ccc(Cl)cc2)cc1 | x | x | -56 | x | -13 | -14
O=C(Nc1nnc(C2CCCCC2)s1)C1CC(=O)N(c2ccc(F)cc2)C1 (stereo not given) | 17 | -4 | -15 | -3 | 29 | 4
CC1(Cc2ccc(C(F)(F)F)nc2)C(=O)Nc2cc(-c3ccccc3Cl)ccc21 (stereo not given) | x | x | 8 | x | -8 | x
CCN(CC(O)CON=C1c2ccccc2-c2ccccc21)S(=O)(=O)c1ccc(C)cc1 (stereo not given) | 24 | -3 | 36 | 13 | 48 | -9
Cc1ccc(NS(=O)(=O)c2ccc3c(c2)oc(=O)n3C)cc1C | -16 | 5 | 19 | -14 | 7 | 9
SMILES | HSF1 activator | HSP90 refold inh | TROY signal inh | HSF1 inhib | TWEAK Fn14 block | EBV LMP1 NFkB
C[C@]12c3[nH]c4ccc(Cl)cc4c3CCN1C(=O)[C@@H](CC(=O)NCC13CC4CC(CC(C4)C1)C3)C[C@@H]2C(=O)N1CCCCC1 | x | x | 35 | x | 61* | 3
O=c1[nH][nH]c(-c2ccccc2O)c1C(C[N+](=O)[O-])c1ccccc1 (stereo not given) | 228* | -1 | -5 | 165 | 9 | 8
O=C(/C=C/c1ccccc1)NC(NC(=S)Nc1ccc(Cl)cc1Cl)C(Cl)(Cl)Cl (stereo not given) | -4 | 0 | 28 | -2 | 64* | 1
COc1cccc(S(=O)(=O)NCc2ccc(C(=O)Nc3cccc(Cl)c3)cc2)c1 | 8 | 6 | 48 | 2 | 60* | -8
Cc1ccc(F)c(S(=O)(=O)NC(=O)C2(C)CCN2C(=O)CC(c2ccccc2)c2ccccc2)c1 (stereo not given) | x | x | -9 | x | 1 | x
COc1ccc(CCN2CC(C(=O)NCCc3ncccc3C)CCC2=O)cc1 (stereo not given) | x | x | -18 | x | -14 | 1
COc1ccc(C(=O)/C=C/Nc2cccc(O)c2)cc1 | 15 | -2 | -50 | -2 | 52* | -35
COc1cccc(C=NNc2nc3ccccc3s2)c1OC | x | x | 45 | x | 34 | -23
COc1ccc2nc(-c3ccccn3)[nH]c2c1 | 30 | 4 | -16 | 17 | 50 | 4
Cc1cccn2cc(-c3ccccc3)nc12 | 69* | 8 | -19 | 30 | 27 | 5
C#CCOCCOCCOCCNc1nc(N2CCN(C(=O)CCCCCCCCCCNC(=O)[C@H](CCCCN)n3cc(C[C@@H](C)CC)nn3)CC2)nc(N2CCN(C(=O)CCCCCCCCCCNC(=O)[C@H](CCCN=C(N)N)n3cc(C[C@@H](C)CC)nn3)CC2)n1 | x | x | 41 | x | 60* | 6
OC(CN1CCN(c2ccccn2)CC1)Cn1c2ccc(Cl)cc2c2cc(Cl)ccc21 (stereo not given) | -20 | 5 | -1 | -12 | 52* | -33
CCOC(=O)Nc1ccc2c(c1)N(C(=O)CCN1CCN(C)CC1)c1ccccc1S2 | 32 | 8 | -5 | 14 | 10 | 5
CC(=O)c1c(C)[nH]c(C(=O)COc2cc(C)ccc2C(C)C)c1C | -19 | 4 | 48 | -5 | 64* | 31
Cc1ccc(C)c(NC(=S)NC(NC(=O)OCc2ccccc2)C(Cl)(Cl)Cl)c1 (stereo not given) | 11 | -2 | 49 | 0 | 61* | 5
Cc1c(NC(=O)c2nn(C(C)C)c(=O)c3ccccc23)c(=O)n(-c2ccccc2)n1C | x | x | 9 | x | 8 | -1
CCOC(=O)Cn1nc(C)c(NC(=O)COc2ccc([N+](=O)[O-])cc2)c1C | -63 | -3 | 3 | -53* | 5 | 1
O=C(CSc1ncnc2c1oc1ccccc12)Nc1ccccc1C(F)(F)F | 3 | -4 | 82* | -5 | 91* | 0
c1cc(-c2cc3cc(N4CCOCC4)ccc3o2)cs1 | 10 | x | 38 | 7 | 65* | 3
Cc1ccc(NC2c3ncccc3C(=O)N2C2CCCCC2)cc1 (stereo not given) | 67* | 5 | -14 | 34 | -10 | -13
CC(=NNc1ccc2ccccc2n1)c1ccccc1O | 11 | x | 74* | 11 | 100* | -2
O=C(Nc1ccccc1C(=O)O)c1cc(S(=O)(=O)N2CCCCCC2)ccc1Cl | -9 | -4 | 31 | -7 | 0 | -1
CCCS(=O)(=O)NC(=O)C1(C)CCCN(C(=O)c2cc3ccccc3s2)C1 (stereo not given) | x | x | -6 | x | -8 | x
O=C(NCCc1ccc(Cl)cc1)c1ccc2ccccc2n1 | 19 | -1 | -9 | 10 | 18 | -12
CCN(CC)C(=O)C1=C(C)N(CCCOC)C(=O)C(CC(=O)NCCCCc2ccccc2)C1 (stereo not given) | x | x | 0 | x | 2 | -13
O=C(NCCc1ccccc1)C1Cc2c(-c3ccccc3)ccnc2O1 (stereo not given) | x | x | 7 | x | -3 | x
